# According to PubChem BioAssay AID1788 (Vanderbilt High Throughput Screening Facility, 2009):
# Values without a mark were called inactive. The rule behind the calls is not given here.
# Tested on: Calcium channel L-type (rat)
# Assay: PubChem AID 1788
# Conditions: MDS Pharma lead profiling panel, radioligand binding, benzothiazepine site, at 10 µM, hits give high values
smiles,measurement,value
CCOC(=O)N1CCC(NCCNC(=O)c2ccccc2C)CC1,inhibition,-4%
